Our source for the binding signal values is paper PMC7819943, “Rice protein-binding microarrays: a tool to detect cis-acting elements near promoter regions in rice”.

Whole data set: some 39,000 sequences, median “fluorescence intensity (a.u.)” near 4,300, cut for the highest 2% near 39,000. Shown is part of a subset that was picked to be rich in the highest values.

This experiment concerns the target T1, OsSMF1 (Oryza sativa, UniProt Q6ZLB0 1-436).
T1 sequence: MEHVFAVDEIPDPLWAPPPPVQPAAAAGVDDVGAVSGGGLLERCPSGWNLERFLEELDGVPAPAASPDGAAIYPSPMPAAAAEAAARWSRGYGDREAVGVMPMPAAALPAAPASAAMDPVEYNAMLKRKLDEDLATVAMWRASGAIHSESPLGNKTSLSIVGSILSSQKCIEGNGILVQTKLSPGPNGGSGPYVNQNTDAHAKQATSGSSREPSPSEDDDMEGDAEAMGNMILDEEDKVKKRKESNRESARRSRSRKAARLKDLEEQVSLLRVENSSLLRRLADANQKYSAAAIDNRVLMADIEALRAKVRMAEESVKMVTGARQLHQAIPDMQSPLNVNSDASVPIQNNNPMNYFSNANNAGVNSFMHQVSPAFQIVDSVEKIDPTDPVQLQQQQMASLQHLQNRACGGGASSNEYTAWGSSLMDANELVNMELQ
As to the kind of experiment: protein-binding microarray (RPBM); PBS, 2% BSA, 51.3 ng/ul salmon testes DNA, 50 uM zinc acetate, 200 nM TF, 25 C, 1 h; high values mean tight binding. The note with it: protein: recombinant; tags: N-terminal polyhistidine and DsRed monomer fusion (pET32a); chain copies: 2; label: CyDye5-dUTP incorporated in the synthesized complementary strand; 3' TTTTT single-stranded linker to array surface; dsDNA, one strand shown. A digest of the protocol:
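Transcription factors were made in E. coli BL21-CodonPlus as N-terminal fusions to a polyhistidine tag and DsRed, then purified on Ni–NTA. After primer extension with Cy5-dUTP and blocking with 2% BSA, a custom Agilent array was exposed for 1 h at 25 °C to 200 nM protein in PBS, 2% BSA, salmon testes DNA and 50 µM zinc acetate. Washed arrays were scanned on an Axon 4000B, and the binding signal is per-feature fluorescence intensity in arbitrary units.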
With “TGTGAATTACTAGTAGTACGTAAGCATAAATACGCCACCCCGGAGTCACCTAGTGCAG”, the binding signal was 3550 fluorescence intensity (a.u.).
The figure for “GCGCAAGTTCTCCACAAGCCACCTCGATCGATCTCCATTGCGGAGTCACCTAGTGCAG” is 3420 fluorescence intensity (a.u.); for “TGTTTGTAAAGTAGAGCGTGCATGTGTGCGTTCTTAAGGTCGGAGTCACCTAGTGCAG” it is 3590 fluorescence intensity (a.u.).
As for “TCATACACATACAACTTTTCAGTCACATCATTTACAATTTCGGAGTCACCTAGTGCAG”, the binding signal is 29000 fluorescence intensity (a.u.).
For the sequence “TTGAGATATAATTGCTACGTAAGTGCCACGTCAATGCCACCGGAGTCACCTAGTGCAG”, the binding signal is 21400 fluorescence intensity (a.u.).
Regarding “GAATCTAGTAGCTTGCATCCTTTACATCTTCTCATCCTGTCGGAGTCACCTAGTGCAG”, the binding signal was 32700 fluorescence intensity (a.u.).
With “ACTTTCTTGAATTTAATGCGTGACTCTCCATTCGTCCACACGGAGTCACCTAGTGCAG”, the binding signal was 3620 fluorescence intensity (a.u.).
On to “GAGGTACCGGCCGTACGCGCCGCGGAGGCGGACGTAGGGCCGGAGTCACCTAGTGCAG”, for which the binding signal was 31200 fluorescence intensity (a.u.).
As for “CGTCTCATTCTCTCTCCACATTTCCTTTTGATCCCTTCTCCGGAGTCACCTAGTGCAG”, the binding signal is 24300 fluorescence intensity (a.u.).
On to “CACGTGTACAAGGGCAAAGCGCAACACCGACCCGAGTCCACGGAGTCACCTAGTGCAG”, for which the binding signal was 39300 fluorescence intensity (a.u.).
The figure for “GGCGGCGGCGGAGAAGGAGAGGCCGCCCGCCGCGTGGCGCCGGAGTCACCTAGTGCAG” is 6420 fluorescence intensity (a.u.); for “TCCGTGCTACAGCTAGCTACAGATATGTAGTCCGTCATTCCGGAGTCACCTAGTGCAG” it is 45200 fluorescence intensity (a.u.).
On to “CTCCCCACTCACTGCCAGGTGGGCCCACCTTGTCGGATTACGGAGTCACCTAGTGCAG”, for which the binding signal is 3530 fluorescence intensity (a.u.).
In the case of “CATTGGTGGCGTAATGTGGTTGTTAGTGATTTGTTGCACCCGGAGTCACCTAGTGCAG”, the binding signal was 3460 fluorescence intensity (a.u.).
Turning to “TGCACACCCAGGTTGAAGACGACAATGACGAGCTCGGGCGCGGAGTCACCTAGTGCAG”, the binding signal is 3330 fluorescence intensity (a.u.).
The figure for “AAACGCCAACGCCATACTCCACCTGACCTCACACTCGCACCGGAGTCACCTAGTGCAG” is 3290 fluorescence intensity (a.u.); for “GACAGTAGCAGCAGTGGACACGTCGATTTCGCAATTCGTGCGGAGTCACCTAGTGCAG” it is 5760 fluorescence intensity (a.u.).
With “CGTTGCGCACGTACAGCTCACGCTCAAGTCGTACACATTACGGAGTCACCTAGTGCAG”, the binding signal was 3840 fluorescence intensity (a.u.).
For “CCACTGGACCATAACTGGGCCCAGCACACAGAAACAAATCCGGAGTCACCTAGTGCAG”, the binding signal is 44700 fluorescence intensity (a.u.).
In the case of “TCCTTCTTCTTCTCCTTCCTCACTGCAACACTCTTCGGGGCGGAGTCACCTAGTGCAG”, the binding signal was 38900 fluorescence intensity (a.u.).
As to “GTGTCTGCCTCCGCGTCCGCTTCGTCACGGCGGTGTCGGTCGGAGTCACCTAGTGCAG”, the binding signal is 5900 fluorescence intensity (a.u.).
“AATAGGAAATAAACATTACTGAGAAAAGGGCTCATGTTGGCGGAGTCACCTAGTGCAG”: the binding signal was 29300 fluorescence intensity (a.u.).
Then “CAGGTGTGTCCATTGAATTGAATTGAATTGAAACTATTGACGGAGTCACCTAGTGCAG”, with 60900 fluorescence intensity (a.u.).
Turning to “GTTAGCGTGGCATGCCACGTCATCTCACGAAGCGGGTTAGCGGAGTCACCTAGTGCAG”, the binding signal is 18100 fluorescence intensity (a.u.).
The figure for “TGTGACACATGTTACACATAATTATTATGTGAGTGGTAAACGGAGTCACCTAGTGCAG” is 4020 fluorescence intensity (a.u.); for “TTCCTCGCCAACGTAAGCCAATAACATTGTGACGCAATCTCGGAGTCACCTAGTGCAG” it is 5820 fluorescence intensity (a.u.); for “CGACCGACCCTCGCCCGCCCACCGCCGTCACTCTCGTCTGCGGAGTCACCTAGTGCAG” it is 3920 fluorescence intensity (a.u.).
On to “TGATGCTACAATAAACATTTACTAATGACGGATTAATTAGCGGAGTCACCTAGTGCAG”, for which the binding signal is 3430 fluorescence intensity (a.u.).
Turning to “GTGTGCCGCCGCCGCTGACTCCGGAGGGAGAGGACGAGCTCGGAGTCACCTAGTGCAG”, the binding signal is 3320 fluorescence intensity (a.u.).
Then “CCATCTCCGACGAATGATGCTTTGACACTTAATGCTGCGTCGGAGTCACCTAGTGCAG”, with 3350 fluorescence intensity (a.u.).
Consider “GTTGGTGGTGGAGCGGGAGGAGGTGCCGGTGGAGGCGGTGCGGAGTCACCTAGTGCAG”, for which the binding signal is 53000 fluorescence intensity (a.u.).
“TGTCCATGGTTTGTTGCTGCTGCGGTGGCACCAGTGCTGCCGGAGTCACCTAGTGCAG”: the binding signal is 7940 fluorescence intensity (a.u.).
Turning to “TCCGCGGCCCCGCTGGCCCACACGCATGCGTCCAAACAGCCGGAGTCACCTAGTGCAG”, the binding signal is 3940 fluorescence intensity (a.u.).
As for “GGCAACGCACCACGCTGCACGCGTCCGTGGTCGCCGCGAACGGAGTCACCTAGTGCAG”, the binding signal is 3150 fluorescence intensity (a.u.).
With “GTAGTACCATGTATTAGATGGACTTCTCCACGTTTCTCTGCGGAGTCACCTAGTGCAG”, the binding signal is 4980 fluorescence intensity (a.u.).
As to “TCCATTAAGCCTCCGTTTAGTAAAGATAAAGATTGGTCAACGGAGTCACCTAGTGCAG”, the binding signal was 44200 fluorescence intensity (a.u.).
Take “CCTAACCGCCCAGCAGAGGCAAAGTGTGGTCGAAACCTAGCGGAGTCACCTAGTGCAG”: the binding signal is 49500 fluorescence intensity (a.u.).
On to “CACTCCTCTGCTGCTCGTCGTCAATGCCATCCTCATCATGCGGAGTCACCTAGTGCAG”, for which the binding signal is 3330 fluorescence intensity (a.u.).
As for “GATCCCGGGCCCGGCCCACTGGCCCAGTCAACTAATCCTCCGGAGTCACCTAGTGCAG”, the binding signal was 53100 fluorescence intensity (a.u.).
The figure for “ACAAGTTGGAGCTACTTTCTTTTGAAATGACAGATCAACTCGGAGTCACCTAGTGCAG” is 3250 fluorescence intensity (a.u.); for “CTACTGACACGTAGGTGCCACCATGGCATGCCACGTCAGCCGGAGTCACCTAGTGCAG” it is 61500 fluorescence intensity (a.u.); for “CTCCTAGCAGCAACAGGGCCACGTTTGCTCTGCGAACAGGCGGAGTCACCTAGTGCAG” it is 4590 fluorescence intensity (a.u.).
